# Assay results reported in the supplement of paper PMC3414501.
# Counter-ions that a name gives are not always drawn.
# Tested on: S. cerevisiae NKY1551 his4x/his4B, sporulating;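 active = HIS4 sensitivity z-score above 5 vs DMSO controls; inactive = score 5 or below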
# Experiment: HIS4 meiotic recombination assay sensitivity score (z-score vs DMSO controls); higher = stronger inhibition of sporulation/recombination, active = hit call of the paper
row,Structure (SMILES),HIS4 meiotic recombination assay sensitivity score
1,"NC1CCN(c2nc3c(cc2F)c(=O)c(C(=O)O)cn3-c2ccc(F)cc2F)C1 (stereo unspecified) [Tosufloxacin tosylate] (stock concentration (mM, diluted 1:100): 7)",-2.15 (inactive)
2,"C[C@@H]1C[C@H]2[C@@H]3CCC4=CC(=O)C=C[C@]4(C)[C@@]3(F)[C@@H](O)C[C@]2(C)[C@H]1C(=O)CO [Desoximetasone] (stock concentration (mM, diluted 1:100): 10)",-1.12 (inactive)
3,"C/C=C1\[C@H]2C=C(C)C[C@]1(N)c1ccc(=O)[nH]c1C2 [Huperzine a] (stock concentration (mM, diluted 1:100): 10)",-0.7 (inactive)
4,"CN1CCN(CCCN2c3ccccc3Sc3ccc(Cl)cc32)CC1 [Prochlorperazine] (stock concentration (mM, diluted 1:100): 10.4)",-2.14 (inactive)
5,"C=CC1=C(C(=O)O)N2C(=O)[C@@H](NC(=O)/C(=N\OCC(=O)O)c3csc(N)n3)[C@H]2SC1 [Cefixime trihydrate] (stock concentration (mM, diluted 1:100): 10)",-3.32 (inactive)
6,"Cc1occc(=O)c1O [Maltol] (stock concentration (mM, diluted 1:100): 10)",0.46 (inactive)
7,"C=CC[C@@H]1/C=C(\C)C[C@H](C)C[C@H](OC)[C@H]2O[C@@](O)(C(=O)C(=O)N3CCCC[C@H]3C(=O)O[C@H](/C(C)=C/[C@@H]3CC[C@@H](O)[C@H](OC)C3)[C@H](C)[C@@H](O)CC1=O)[C@H](C)C[C@@H]2OC [Tacrolimus] (stock concentration (mM, diluted 1:100): 10)",-0.77 (inactive)
8,"COc1ccc(/C=C/C(=O)Nc2ccccc2C(=O)O)cc1OC [Tranilast] (stock concentration (mM, diluted 1:100): 10)",0.1 (inactive)
9,"CC[C@H]1OC(=O)[C@H](C)[C@@H](O[C@H]2C[C@@](C)(OC)[C@@H](O)[C@H](C)O2)[C@H](C)[C@@H](O[C@@H]2O[C@H](C)C[C@H](N(C)C)[C@H]2O)[C@](C)(OC)C[C@@H](C)C(=O)[C@H](C)[C@@H](O)[C@]1(C)O [Clarithromycin] (stock concentration (mM, diluted 1:100): 10)",-1.54 (inactive)
10,"COc1cc(C(=O)NC2CCCNC2)cc(OC)c1OC (stereo unspecified) [Troxipide] (stock concentration (mM, diluted 1:100): 10.1)",-0.27 (inactive)
11,"Oc1ccc(/C=C/c2cc(O)cc(O)c2)cc1 [Resveratrol] (stock concentration (mM, diluted 1:100): 10)",1.16 (inactive)
12,"CC(Oc1c(Cl)cccc1Cl)C1=NCCN1 (stereo unspecified) [Lofexidine hydrochloride] (stock concentration (mM, diluted 1:100): 10)",1.48 (inactive)
13,"CN1C(=O)CC[C@H]1c1cccnc1 [Cotinine] (stock concentration (mM, diluted 1:100): 10)",-1.15 (inactive)
14,"CN1C(C(=O)Nc2ccccn2)=C(O)c2ccccc2S1(=O)=O [Piroxicam] (stock concentration (mM, diluted 1:100): 10)",0.11 (inactive)
15,"O=c1[nH]cnc2c1ncn2[C@H]1CC[C@@H](CO)O1 [Didanosine] (stock concentration (mM, diluted 1:100): 10.1)",0.35 (inactive)
16,"CC(C)(C)NCC(O)c1ccc(O)c(CO)c1 (stereo unspecified) [Salbutamol sulfate] (stock concentration (mM, diluted 1:100): 9.7)",-0.65 (inactive)
17,"Cc1cc2c(s1)Nc1ccccc1N=C2N1CCN(C)CC1 [Olanzapine] (stock concentration (mM, diluted 1:100): 9.9)",1.61 (inactive)
18,"Nc1ccn([C@H]2CC[C@@H](CO)O2)c(=O)n1 [Zalcitabine] (stock concentration (mM, diluted 1:100): 10)",-0.41 (inactive)

row,Structure (SMILES),HIS4 meiotic recombination assay sensitivity score
1,"CN(C)CCCC1(c2ccc(F)cc2)OCc2cc(C#N)ccc21 (stereo unspecified) [Citalopram hydrobromide] (stock concentration (mM, diluted 1:100): 7.9)",7.31 (active)
2,"Fc1ccc([C@@H]2CCNC[C@H]2COc2ccc3c(c2)OCO3)cc1 [Paroxetine] (stock concentration (mM, diluted 1:100): 8.8)",9.22 (active)
3,"CCCCN1CCCC1CNC(=O)c1cc(C#N)c2ccccc2c1OC (stereo unspecified) [Nafadotride] (stock concentration (mM, diluted 1:100): 10)",-0.64 (inactive)
4,"CN1CCN(C2=Nc3ccccc3Oc3ccc(Cl)cc32)CC1 [Loxapine succinate] (stock concentration (mM, diluted 1:100): 11)",7.41 (active)
5,"Nc1nc(O)c2ncn(CCC(CO)CO)c2n1 [Penciclovir] (stock concentration (mM, diluted 1:100): 10)",-0.35 (inactive)
6,"Cc1[nH]cnc1CN1CCc2c(c3ccccc3n2C)C1=O [Alosetron hydrochloride] (stock concentration (mM, diluted 1:100): 8.9)",-3.51 (inactive)
7,"O=C1CC[C@@H](C(=O)N2CSC[C@H]2C(=O)O)N1 [Pidotimod] (stock concentration (mM, diluted 1:100): 10)",-0.31 (inactive)
8,"Cc1ccnc2c1NC(=O)c1cccnc1N2C1CC1 [Viramune] (stock concentration (mM, diluted 1:100): 10)",0.21 (inactive)
9,"CC(=O)OCC(=O)NCCCOc1cccc(CN2CCCCC2)c1 [Roxatidine acetate hydrochloride] (stock concentration (mM, diluted 1:100): 9.1)",-1.59 (inactive)
10,"CN(C)CC/C=C1/c2ccccc2COc2ccc(CC(=O)O)cc21 [Olopatadine hydrochloride] (stock concentration (mM, diluted 1:100): 12.7)",-0.7 (inactive)
11,"CCN(CC)CC1CCCCN1CC(=O)N1c2ccccc2C(=O)Nc2cccnc21 (stereo unspecified) [Otenzepad] (stock concentration (mM, diluted 1:100): 10)",-0.63 (inactive)
12,"CCCN[C@H]1CCc2nc(N)sc2C1 [Pramipexole] (stock concentration (mM, diluted 1:100): 10)",-2.92 (inactive)
13,"CNC(=C[N+](=O)[O-])NCCSCc1csc(CN(C)C)n1 [Nizatidine] (stock concentration (mM, diluted 1:100): 10)",-0.53 (inactive)
14,"CC[N+](C)(CC)CCOC(=O)C(O)(c1ccccc1)C1CCCCC1 (stereo unspecified) [Oxyphenonium bromide] (stock concentration (mM, diluted 1:100): 10)",1.35 (inactive)
15,"CCOC(=O)c1ncn2c1CN(C)C(=O)c1cc(F)ccc1-2 [Flumazenil] (stock concentration (mM, diluted 1:100): 10)",-0.81 (inactive)
16,"Nc1nc2ccc(OC(F)(F)F)cc2s1 [Riluzole] (stock concentration (mM, diluted 1:100): 9.9)",6.83 (active)
17,"O=c1c(O[C@@H]2O[C@H](CO)[C@H](O)[C@H](O)[C@H]2O)c(-c2ccc(O)c(O)c2)oc2cc(O)cc(O)c12 [Hyperoside] (stock concentration (mM, diluted 1:100): 8.8)",0.06 (inactive)
18,"Cc1c(O)cccc1C(=O)N[C@@H](CSc1ccccc1)[C@H](O)CN1C[C@H]2CCCC[C@H]2C[C@H]1C(=O)NC(C)(C)C [Nelfinavir mesylate] (stock concentration (mM, diluted 1:100): 8.6)",0.21 (inactive)
